Screens deposited in PubChem BioAssay by National Center for Advancing Translational Sciences (NCATS).
TbPYK inhibitor: qHTS of Trypanosoma Brucei Inhibitors; pyruvate kinase (Trypanosoma brucei), Q57TT1; TbPYK enzyme, Kinase-Glo Plus ATP luminescence, 45 min; AID 624173, 2012; Potency, µM (top dose mostly 76.8 µM), most hits filed as inhibitors; 0.12% of 410,000 active; further: nearly all actives have a fitted effect of over 50% in size
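Luminescent Kinase-Glo Plus end-point after 45 min room-temperature reaction of T. brucei pyruvate kinase started with 130 uM ADP (final). Buffer TEA 50 mM pH 7.2 with KCl, MgCl2, BSA, Tween-20; titration-based qHTS with fitted concentration-effect curves.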
LmPK inh: qHTS Assay for Inhibitors of Leishmania Mexicana Pyruvate Kinase (LmPK); Q27686; purified LmPK, Kinase-Glo ATP luminescence, 1 h; Potency, µM (highest dose often 57.5 µM), actives largely listed as inhibitors; 0.37% of 290,000 active; AID 1721, 2009
Target sequence (Q27686 whole entry, looked up): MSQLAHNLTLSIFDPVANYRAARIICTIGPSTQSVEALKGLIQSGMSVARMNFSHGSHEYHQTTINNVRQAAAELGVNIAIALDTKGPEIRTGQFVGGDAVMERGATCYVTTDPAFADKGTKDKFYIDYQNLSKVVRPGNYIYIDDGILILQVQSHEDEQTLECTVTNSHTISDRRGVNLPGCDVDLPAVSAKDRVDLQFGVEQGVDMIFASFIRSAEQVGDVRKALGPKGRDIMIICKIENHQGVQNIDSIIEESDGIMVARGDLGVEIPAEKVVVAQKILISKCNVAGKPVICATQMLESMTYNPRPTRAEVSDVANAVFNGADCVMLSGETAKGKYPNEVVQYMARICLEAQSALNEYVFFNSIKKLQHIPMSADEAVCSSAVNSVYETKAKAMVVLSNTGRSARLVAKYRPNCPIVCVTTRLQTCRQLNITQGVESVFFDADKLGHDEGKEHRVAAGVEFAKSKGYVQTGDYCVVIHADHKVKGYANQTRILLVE
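qHTS format; LmPK 0.1 nM; substrates PEP 0.5 mM and ADP 0.1 mM. One-hour room-temperature incubation, then coupled luciferase luminescence; 0.5 nM enzyme wells mark activation.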
RE007 growth inh: qHTS Assay for Inhibitors of the HIV-1 protein Vpr; 0.21% of 360,000 active; S. pombe RE007 Vpr strain, BacTiter-Glo ATP luminescence, 24 h; AID 651644, 2012; Potency, µM (titrated, usually from 92.2 µM), most hits filed as inhibitors; active means well fitted falling curve with a large enough effect; inconclusive means small, poorly fitted or top-dose-only effect; inactive means no such curve, though single readings can be large or run the other way; further: nearly all actives have a fitted effect of over 50% in size
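Fission yeast RE007 carrying one integrated HIV-1 vpr copy, seeded at OD 0.01 in PMG+AL medium with 23 nL pinned compound. Grown 24 h at 30 degrees; viability read by BacTiter-Glo luminescence after 5 min.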
FBPA Giardia inh: qHTS Assay for Inhibitors of Fructose-1,6-bisphosphate Aldolase from Giardia Lamblia | A8B2U2 | purified Giardia FBPA | Potency, µM (series often up to 59.6 µM), usual class: inhibitors | 0.71% of 290,000 active | AID 2451, 2010; further: nearly all actives have a fitted effect of over 55% in size
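Giardia FBPA (40 nM reagent) was preincubated 10 min at RT with compound (up to 57.5 uM final), then substrate plus GAPDH/TPI/NAD/arsenate coupling system with diaphorase/resazurin was added; resorufin fluorescence (525/598 nm) was read after 20 min.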
Cycloheximide cs: Cycloheximide Counterscreen for Small Molecule Inhibitors of Shiga Toxin; 12% of 300,000 active; AID 2314, 2010; cell reporter, cycloheximide protein synthesis inhibition counterscreen; max response, %; in the data active means max response mostly above about 13%, no sharp cut-off; inactive means mostly below about 14%; further: read at 38.3 µM for the half of the compounds with a filed dose
Shiga toxin inh: A qHTS for Small Molecule Inhibitors of Shiga Toxin; Vero cells, Shiga toxin protein synthesis inhibition reporter; inhibition, % at 38.7 µM; 9.2% of 290,000 active; in the data active means inhibition mostly above about 28%, no sharp cut-off; inactive means mostly below about 43%
Of the large screens only hits and unclear results are named; the others gave an inactive call. The full list was thinned out, with hits kept by preference. Unless noted, the call rests on the fitted dose curve; in most records, active means well fitted curve in the direction sought with a large enough effect; inconclusive means small, poorly fitted or top-dose-only effect, or another doubt; inactive means no such curve, though single readings can be large; an effect the other way counts as inactive or inconclusive.

CCCOc1ccc(CN(CCC#N)C(=S)NC(=O)c2ccccc2)cc1	FBPA Giardia inh inconclusive, Cycloheximide cs 23
Cc1ccc2[nH]c(=O)c(CN(CCc3ccccc3)C(c3nnnn3Cc3ccco3)C(C)C)cc2c1 (configuration not stated)	Shiga toxin inh 39.9
Cc1oc(-c2ccccc2)cc1C(=O)Nc1cccc2ccccc12	RE007 growth inh inconclusive, Cycloheximide cs 16
c1ccc(-c2nnc(-c3ccncc3)o2)cc1	LmPK inh inconclusive, Cycloheximide cs 40.3
CCOC(=O)Cn1c(=O)n(-c2ccc(Cl)cc2)c2nc(-c3ccc(Cl)cc3)nc(C(N)=O)c21	none (no result: LmPK inh, RE007 growth inh, FBPA Giardia inh, Cycloheximide cs, Shiga toxin inh)
O=C(CSCc1ccc(Cl)cc1)N/N=C/c1c(Cl)cccc1Cl	none
COc1ccc(S(=O)(=O)NCC(=O)NCCc2ccc(OC)c(OC)c2)cc1	none (no result: LmPK inh, FBPA Giardia inh, Cycloheximide cs, Shiga toxin inh)
NCCc1ccccn1	none (no result: TbPYK inhibitor, LmPK inh, RE007 growth inh)
COC(=O)c1ccc(NC(=O)CSc2nc3ccc(N4C(=O)C5C6C=CC(C6)C5C4=O)cc3s2)cc1 (configuration not stated)	Cycloheximide cs 23
COC(=O)[C@@H]1[C@@H]2C[C@H]3c4[nH]c5ccccc5c4CCN3C[C@@H]2CC[C@@H]1O	FBPA Giardia inh inconclusive (no result: LmPK inh, RE007 growth inh, Cycloheximide cs, Shiga toxin inh)
CC(=O)NN1C(=O)c2ccccc2NC1c1ccc(N(C)C)cc1 (configuration not stated)	none
Cc1cccc(C)c1NC(=O)Nc1cccs1	none
CCCc1cc(=O)oc2c3c(ccc12)OCN(Cc1ccccc1OC)C3	none (no result: LmPK inh, RE007 growth inh, FBPA Giardia inh, Cycloheximide cs, Shiga toxin inh)
CCOC(=O)c1c(Cc2ccccc2)c[nH]c1C	Cycloheximide cs 31, Shiga toxin inh 61
Nc1ccc(S(=O)(=O)Nc2nccc(/C=C/c3cccc(Br)c3)n2)cc1	none
CS(=O)(=O)c1ccccc1C(=O)Nc1cccc(-c2nc3ccccc3o2)c1	Cycloheximide cs 23
COc1ccc2oc(C(=O)N(C)Cc3ccc(OC(F)F)cc3)c(C)c2c1	none (no result: FBPA Giardia inh)
c1ccc(OCc2cc(-c3ccccc3)no2)cc1	Cycloheximide cs 53, Shiga toxin inh 76
CC(C)C(=O)NNc1nc2ccccc2s1	Cycloheximide cs 38, Shiga toxin inh 51
Cc1nc(NC(=O)c2cc3ccccc3o2)ccc1Br	none
COc1ccc(/C(N)=N/OC(=O)Cc2ccccc2[N+](=O)[O-])cc1	Cycloheximide cs 31
COc1ccc(NC(=O)C2CCCN(S(=O)(=O)c3ccc4c(c3)CCCC(=O)N4)C2)cc1OC (configuration not stated)	none (no result: LmPK inh, RE007 growth inh, FBPA Giardia inh, Cycloheximide cs, Shiga toxin inh)
CCO[C@@H](Cc1ccc(OCCc2ccc(OS(C)(=O)=O)cc2)cc1)C(=O)O	none (no result: LmPK inh, RE007 growth inh, FBPA Giardia inh, Cycloheximide cs, Shiga toxin inh)
CC1CCCN(CCOCCOc2ccc(Br)cc2Cl)C1 (configuration not stated)	none
CCOC(=O)c1c(NC(=O)Nc2ccc(Cl)cc2)sc(C)c1C	none
Cn1c2ccccc2c2ccc3c(c21)C(=O)C=CC3=O	TbPYK inhibitor 22µM (no result: LmPK inh, FBPA Giardia inh, Cycloheximide cs, Shiga toxin inh)
Cc1ccccc1NC(=O)C(=O)NCc1ccccn1	Cycloheximide cs 27
O=C(Nc1cc2c(cc1C(=O)c1ccccc1Br)OCCO2)c1cccc(Cl)c1	none (no result: LmPK inh, RE007 growth inh, FBPA Giardia inh, Cycloheximide cs, Shiga toxin inh)
Cc1ccc(S(=O)(=O)CCC(=O)Nc2nc(C(C)(C)C)cs2)cc1	none
O=C(NC1CCCC1)c1cc(-c2cccs2)on1	Cycloheximide cs 57, Shiga toxin inh 182
NC(=O)c1ccc(/C=N/O)[n+](Cc2ccccc2)c1	none
COCC(=O)N1CCCC(C(=O)c2ccc(Oc3ccccc3)cc2)C1 (configuration not stated)	none
COc1ccccc1OCCCn1c(=O)oc2ccccc21	Cycloheximide cs 24, Shiga toxin inh 43
COc1ccc2cc(C3CC(c4ccco4)=NN3S(=O)(=O)c3ccccc3)c(Cl)nc2c1 (configuration not stated)	Shiga toxin inh 33
O=C(Nc1cc2ccccc2oc1=O)c1ccccc1	LmPK inh 4.5µM, Cycloheximide cs 31, Shiga toxin inh 87
O=C(CCC(=O)c1cccs1)OCC(=O)c1ccc(F)cc1	none (no result: LmPK inh, FBPA Giardia inh, Cycloheximide cs, Shiga toxin inh)
CCOC(=O)c1ccc(C(=O)NNC(=O)C2CC=CCC2)cc1 (configuration not stated)	none (no result: LmPK inh, FBPA Giardia inh, Cycloheximide cs, Shiga toxin inh)
